Reference: PubChem BioAssay (NCI)
This is part of a sample that, as a whole, favours compounds with a hit. Of some 79,000 tested, about 15% had one in any assay. Values without a mark were called inactive. Active and inactive are the calls of the source. No stated cut-off is given here; in the data, active means growth inhibition above about 70%; inactive means the rest.

How the values were obtained:
[1] = NCI Yeast Anticancer Drug Screen. Data for the rad50 strain (AID 155);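 further: 0% = growth of vehicle-only cultures of the same strain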; conditions: S. cerevisiae rad50 strain growth inhibition, stronger effect = higher value
Method in brief: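 Genetically altered yeast (DNA repair pathway); compound treatment; growth inhibition vs vehicle ctrl.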

[2] = NCI Yeast Anticancer Drug Screen. Data for the mec2-1 strain (AID 157); conditions: S. cerevisiae mec2-1 strain, stronger effect = higher value
Method in brief: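 Using mec2-1 yeast: add compound, measure growth, express inhibition versus vehicle-treated cultures.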

[3] = NCI Yeast Anticancer Drug Screen. Data for the sgs1 mgt1 strain (AID 161);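 further: 0% = growth of cultures given vehicle only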; conditions: S. cerevisiae sgs1 mgt1 strain, stronger effect = higher value
Method in brief: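 Compounds are added to genetically altered yeast, and growth is compared with cultures given vehicle alone to give percent inhibition.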

[4] = NCI Yeast Anticancer Drug Screen. Data for the cln2 rad14 strain (AID 165);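 further: 0% = growth equal to vehicle treated cultures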; conditions: S. cerevisiae cln2 rad14 strain, stronger effect = higher value
Method in brief: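 Yeast strain cln2 rad14, bearing defects in cell cycle control and DNA repair, serves as the test system; values reflect growth inhibition compared with vehicle.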

[5] = NCI Yeast Anticancer Drug Screen. Data for the bub3 strain (AID 167); conditions: S. cerevisiae bub3 mutant strain, stronger effect = higher value
Method in brief: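 Yeast carrying a defined mutation is treated with each compound, and growth is compared with that of vehicle-exposed cells to give inhibition.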

[6] = NCI Yeast Anticancer Drug Screen. Data for the mlh1 rad18 strain (AID 175); conditions: S. cerevisiae mlh1 rad18 strain growth inhibition, stronger effect = higher value
Method in brief: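 Steps: expose repair-defective yeast to compound; measure growth; express inhibition against vehicle-treated controls.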

[7] = at 5.0 µM (retest, dose inferred, filed as 0.5)
[8] = at 50.0 µM (retest, dose inferred, filed as 5.0)

Row | SMILES | growth inhibition [1, 7] [%] | growth inhibition [1, 8] | growth inhibition ([1]; at 50.0 µM) | growth inhibition [2, 7] [%] | growth inhibition [2, 8] | growth inhibition ([2]; at 50.0 µM) | growth inhibition [3, 7] [%] | growth inhibition [3, 8] | growth inhibition ([3]; at 50.0 µM) | growth inhibition [4, 7] [%] | growth inhibition [4, 8] | growth inhibition ([4]; at 50.0 µM) | growth inhibition [5, 7] [%] | growth inhibition [5, 8] | growth inhibition ([5]; at 50.0 µM) | growth inhibition [6, 7] [%] | growth inhibition [6, 8] | growth inhibition ([6]; at 50.0 µM)
1 | O=C(Nn1cc(F)c(=O)[nH]c1=O)C12CC3CC(CC(C3)C1)C2 | 41 | 92% (active) | 21.8% | 20 | 96% (active) | 51.4% | 42 | 96% (active) | 91.4% (active) | 20 | 52% | 86.1% (active) | 41 | 90% (active) | 87.5% (active) | 41 | 97% (active) | 57.9%
2 | CC(C)CCN(CCC(C)C)C(=S)Nc1ccccc1 | -13 | 87% (active) | 92.7% (active) | 6 | 93% (active) | 89.2% (active) | -20 | 89% (active) | 86.8% (active) | -22 | 89% (active) | 90.8% (active) | -7 | 94% (active) | 92% (active) | -7 | 94% (active) | 92.5% (active)
3 | CCCCOC(=O)C#CC(=O)OCCCC | -144 | -114% | 99.6% (active) | -45 | -46% | 99.5% (active) | -64 | -40% | 99.3% (active) | -58 | -65% | 99.2% (active) | -69 | -71% | 99.3% (active) | -146 | -105% | 99.2% (active)
4 | N#Cc1ccccc1NC1OCC(O)C(O)C1O (stereo not given) | -149 | -139% | 0.45% | -45 | -45% | -3.35% | -61 | -79% | 10.6% | -58 | -53% | 16.1% | -67 | -74% | 7.2% | -145 | -105% | -3.35%
5 | COc1ccc2c(c1)CCC/C2=N\NS(=O)(=O)c1c(C)cc(C)cc1C | 15 | 59% | 26.2% | 16 | 60% | -43.2% | 16 | 38% | 37.1% | 8 | 68% | 73.5% (active) | 11 | 52% | 54.8% | 26 | 75% (active) | 5.7%
6 | CC(CN(C)C)C(=O)/C=C/c1ccc(C(C)C)cc1 (stereo not given) | 3 | 89% (active) | 93.2% (active) | 6 | 75% (active) | 37.3% | 9 | 93% (active) | 97.2% (active) | 11 | 26% | 25.8% | 0 | 81% (active) | 69% | -1 | 94% (active) | 91.4% (active)
7 | CC(=O)OC1CC2Cc3ccccc3C3(O)COC213 (stereo not given) | -1 | 48% | 49.2% | 6 | 75% (active) | 45.4% | 6 | 76% (active) | 76.7% (active) | 3 | 17% | 14.1% | -7 | 59% | 59% | -2 | 83% (active) | 31.1%
8 | N#CC(C(=O)C(=O)Nc1cccc(C(F)(F)F)c1)c1ccccc1 (stereo not given) | -23 | 90% (active) | -23.1% | -12 | 76% (active) | 10.2% | -19 | 75% (active) | 16.6% | -9 | 90% (active) | -20.7% | -10 | 94% (active) | 6.55% | 34 | 83% (active) | 12.7%
9 | NS(=O)(=O)c1ccc(-n2cccc2)cc1 | 0 | -4% | 10.6% | -2 | -3% | -11.3% | -1 | -3% | -1.6% | 1 | -1% | 56.6% | -6 | -7% | 23.5% | -2 | -3% | 7.7%
10 | O=C(O)C(Cc1cc(I)c(O)c(I)c1)c1ccccc1 (stereo not given) | -14 | 29% | 60.1% | -1 | 34% | 19.2% | -25 | 38% | 16.8% | -5 | 41% | 32.6% | -4 | 29% | 21.9% | 0 | 45% | 57.5%
